The text below walks through data of PubChem BioAssay (EPA / NIEHS).

Test [1] is described as follows: APR_HepG2_P-H2AX_72hr: Apredica 72-hour HepG2 Assay for H2AX Phosphorylation (AID 2282916).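 Note: phospho-histone H2A.x immunostain intensity per cell marking DNA damage.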 The conditions noted are these: imaging, actives raise or lower the signal. The method, boiled down:
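HepG2 human liver cells were exposed for 72 hr to compounds at 0.39–200 uM (10 concentrations, duplicate per plate) in 0.5% v/v DMSO. Fixed, permeabilized cells were immunolabeled for phospho-histone H2A.x with Hoechst 33342 and imaged by HCS fluorescence; bidirectional fit versus DMSO.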

Test [2] is described as follows: APR_HepG2_MitoMembPot_72hr: Apredica 72-hour HepG2 Assay for Mitochondrial Membrane Potential (AID 2282917). The following applies: imaging, actives raise or lower the signal. In outline:
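Membrane potential read by MitoTracker Red CMXRos (250 nM, 30 min, pre-fixation) fluorescence imaging of HepG2 after 72 hr exposure. Ten concentrations, 0.39–200 uM, duplicate wells, 0.5% DMSO; fitted in both directions against DMSO baseline.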

Test [3] is described as follows: APR_HepG2_MitoticArrest_72hr: Apredica 72-hour HepG2 Assay for Mitotic Arrest (AID 2282918). The conditions noted are these: high-content imaging, actives raise or lower the signal. In outline:
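Read-out is phospho-histone H3 immunofluorescence with Hoechst nuclear segmentation, imaged at 20x. Human HepG2 liver cells received ten concentrations (0.39–200 uM, final DMSO 0.5% v/v) for 72 hr before fixation. Gain or loss of signal was fitted relative to DMSO.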

Test [4] is described as follows: APR_HepG2_MicrotubuleCSK_72hr: Apredica 72-hour HepG2 Assay for Microtubule CSK Stabilty (AID 2282919). The following applies: HepG2 microtubule cytoskeleton, high-content imaging, actives raise or lower the signal. The method, boiled down:
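Read-out is tubulin fluorescence intensity from high-content imaging of HepG2 cells, with nuclei identified by Hoechst 33342. Treatment lasts 72 h at 0.39–200 uM, and curves are fitted bidirectionally against the DMSO negative control.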

Test [5] can be described thus: APR_HepG2_P-H2AX_24hr: Apredica 24-hour HepG2 Assay for H2AX Phosphorylation (AID 2282920). The following applies: high-content imaging, actives raise or lower the signal. The method, boiled down: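 HepG2, 24 hr, cpd 0.39–200 uM (10 conc, duplicate), DMSO 0.5% v/v final. Fix 3.7% formaldehyde, Triton X-100 permeabilize, anti-phospho-H2A.x 1:200 + Hoechst 2 ug/mL. Imaged, bidirectional fit vs DMSO.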

A short description of test [6]: APR_HepG2_StressKinase_72hr: Apredica 72-hour HepG2 Assay for Stress Kinase (AID 2282921). The following applies: HepG2 stress kinase (phospho-c-Jun) imaging, actives raise or lower the signal. In outline: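 Cells were exposed for 72 h to ten concentrations (0.39–200 uM, duplicate) at 0.5% v/v DMSO final, then fixed with 3.7% formaldehyde, permeabilized and immunostained for phospho-c-Jun (Cy3 secondary) with Hoechst nuclear counterstain.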

Test [7] in a line: APR_HepG2_StressKinase_24hr: Apredica 24-hour HepG2 Assay for Stress Kinase (AID 2282922). The conditions noted are these: HepG2 stress kinase (phospho-c-Jun) imaging, actives raise or lower the signal. The method, boiled down: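 HepG2, 24 hr dosing, 0.39–200 uM in duplicate, 0.5% DMSO; formaldehyde fix (3.7%), 0.5% Triton X-100; anti-phospho-c-Jun + Cy3 secondary, Hoechst counterstain; ArrayScan imaging; bidirectional curve fit vs DMSO baseline.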

A short description of test [8]: APR_HepG2_p53Act_72hr: Apredica 72-hour HepG2 Assay for p53 Activation (AID 2282923).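 Note: average cellular p53 protein immunofluorescence intensity in HepG2 cells.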 The following applies: high-content imaging, actives raise or lower the signal. In outline: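 Cells were dosed for 72 hr with compounds at 0.39–200 uM in duplicate (final DMSO 0.5% v/v), then fixed in 3.7% formaldehyde, permeabilized with Triton X-100 and immunostained for p53 (Cy5) with Hoechst 33342 nuclear counterstain.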

Test [9] is described as follows: APR_HepG2_NuclearSize_72hr: Apredica 72-hour HepG2 Assay for Nuclear Size (AID 2282925). The conditions noted are these: high-content imaging, actives raise or lower the signal. In outline:
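HepG2; cpd 0.39–200 uM, 10 conc, duplicate; 72 h; DMSO 0.5% v/v; fix 3.7% formaldehyde 30 min RT; Triton permeabilization; Hoechst 2 ug/mL; HCS imaging 20x; nuclear diameter; gain/loss fit vs DMSO.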

A short description of test [10]: ATG_CRE_CIS: Attagene CIS-FACTORIAL HepG2 Assay for human cAMP Responsive Element (CRE) binding protein 3 (AID 2282926). The following applies: HepG2 CRE cis-reporter, Attagene multiplexed mRNA; actives raise or lower the signal. The method, boiled down: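 Human liver HepG2, transient MRTU transfection, 24 h compound exposure. Total RNA → oligo(dT) RT → PCR → 6-FAM primer extension → HpaI cut → CE. Activity called both directions vs DMSO.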

For test [11], the target named is CCAAT/enhancer-binding protein beta (Homo sapiens) (UniProt P17676). Briefly: ATG_C_EBP_CIS: Attagene CIS-FACTORIAL HepG2 Assay for human CCAAT/Enhancer Binding Protein (C/EBP) beta (AID 2282927). The conditions noted are these: HepG2 Attagene cis-factorial transcription factor reporter; actives raise or lower the signal. The method, boiled down: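 Changes in reporter mRNA, rather than exogenous chimeric receptor activity, reflect native C/EBP signalling in transfected HepG2 cells dosed for 24 h; transcripts are detected by RT-PCR and capillary electrophoresis.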

Test [12] can be described thus: ATG_CMV_CIS: Attagene CIS-FACTORIAL HepG2 Assay for human CMV (Internal Marker) (AID 2282928).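 Note: endpoint acts as a background internal control marker rather than a target.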 The following applies: HepG2 CMV promoter reporter, transcription factor profiling; actives raise or lower the signal. The method, boiled down: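 HepG2 cells transiently transfected with multiple cis-regulated reporter units; 24 h compound exposure. Reporter mRNA quantified by RT-PCR, 6-FAM primer-extension labeling, HpaI digestion and capillary electrophoresis; bidirectional fitting against DMSO baseline.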

Test [13] can be described thus: ATG_DR4_LXR_CIS: Attagene CIS-FACTORIAL HepG2 Assay for human Liver X Receptor (LXR), DR4 submotif (AID 2282929). The following applies: HepG2 Attagene DR4 cis-reporter, mRNA transcription; actives raise or lower the signal. In outline:
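Endogenous factor activity at a DR4 cis-element is read as reporter mRNA in transiently transfected HepG2 cells. Exposure lasts 24 h; transcripts are amplified, fluorescently labelled and sized by capillary electrophoresis, with DMSO as baseline.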

Test [14] has as its target Aryl hydrocarbon receptor (Homo sapiens) (UniProt P35869). Kind of test: ATG_Ahr_CIS: Attagene CIS-FACTORIAL HepG2 Assay for human Aryl Hydrocarbon Receptor (Ahr) (AID 2282930). The conditions noted are these: HepG2 AhR cis-factorial reporter transcription; actives raise or lower the signal. The method, boiled down:
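HepG2, transient MRTU (cis) transfection, 24 h exposure. RNA → cDNA → PCR → 6-FAM primer extension → HpaI 2 h 37 C → CE. Fit: bidirectional, DMSO baseline.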

Test [15] in a line: ATG_AP_1_CIS: Attagene CIS-FACTORIAL HepG2 Assay for human Activator Protein 1 (AP-1) (AID 2282931). The conditions noted are these: HepG2 Attagene cis-factorial AP-1 reporter mRNA; actives raise or lower the signal. The method, boiled down:
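Fluorescence of labelled PCR fragments separated by capillary electrophoresis gives reporter mRNA levels. HepG2 with transfected cis-regulated reporter units, 24 h exposure; DMSO serves as baseline for bidirectional curve fits.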

A short description of test [16]: ATG_AP_2_CIS: Attagene CIS-FACTORIAL HepG2 Assay for human Activator Protein 2 (AP-2) (AID 2282932). The conditions noted are these: HepG2 AP-2 cis-reporter, Attagene transcription factor profiling; actives raise or lower the signal. The method, boiled down: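 Step one: transient transfection of HepG2 with reporter transcription units. Step two: 24 h chemical exposure. Step three: RNA extraction, RT-PCR, labelled fragment analysis by capillary electrophoresis; DMSO serves as baseline.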

For test [17], the target named is Retinoic acid receptor alpha (Homo sapiens) (UniProt P10276). Briefly: ATG_DR5_RAR_CIS: Attagene CIS-FACTORIAL HepG2 Assay for human Retinoic Acid Receptor Alpha (RARE), DR5 submotif (AID 2282934). The conditions noted are these: HepG2 Attagene cis-factorial RARE DR5 reporter, mRNA; actives raise or lower the signal. The method, boiled down:
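HepG2, transient cis-reporter transfection, 24 h exposure. mRNA readout: RT-PCR, FAM label, HpaI cut, capillary electrophoresis. DMSO baseline, gain/loss fitting.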

Test [18] in a line: APR_HepG2_CellLoss_72hr: Apredica 72-hour HepG2 Assay for Cell Loss (AID 2282915). The conditions noted are these: high-content imaging. The method, boiled down: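 Cell number comes from Hoechst 33342-labelled nuclei, imaged at 20x after 3.7% formaldehyde fixation. Dosing was 0.39–200 uM, ten concentrations in duplicate, 0.5% DMSO final, for 72 h. Bidirectional fit relative to DMSO baseline.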

The nature of test [19]: ATG_BRE_CIS: Attagene CIS-FACTORIAL HepG2 Assay for human Bone Morphogenetic Protein (BMP) Response Element (BRE) (AID 2282933). The following applies: HepG2 BMP response element reporter, Attagene transcription factor profiling; actives raise or lower the signal. The method, boiled down: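 Read-out: reporter mRNA induction quantified by RT-PCR and capillary electrophoresis after 24 h chemical exposure of transfected HepG2 cells. Endogenous factor activity on the BMP response element; gain or loss fitted against DMSO baseline.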

“And” between values parts separate entries of the source, which are not always exact repeats. Identical values can stand only once. More than one record can exist for a structure, and the calls need not agree. The source made the active and inactive calls. Rule for the calls: active = hit-call score of the fitted dose curve at least 0.9, where 1 is the maximum; inactive = score below 0.9.

CCAAT/enhancer-binding protein beta (Homo sapiens), sequence (P17676 whole entry, looked up): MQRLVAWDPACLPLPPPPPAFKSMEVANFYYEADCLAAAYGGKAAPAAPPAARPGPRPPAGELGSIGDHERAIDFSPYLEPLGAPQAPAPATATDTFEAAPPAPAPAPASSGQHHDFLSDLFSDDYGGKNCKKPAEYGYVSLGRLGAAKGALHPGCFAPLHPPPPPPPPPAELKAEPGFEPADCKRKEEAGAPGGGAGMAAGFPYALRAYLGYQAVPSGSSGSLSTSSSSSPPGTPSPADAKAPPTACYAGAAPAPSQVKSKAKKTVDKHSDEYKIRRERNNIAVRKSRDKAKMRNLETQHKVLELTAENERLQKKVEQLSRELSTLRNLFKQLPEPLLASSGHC
Aryl hydrocarbon receptor (Homo sapiens), sequence (P35869 whole entry, looked up): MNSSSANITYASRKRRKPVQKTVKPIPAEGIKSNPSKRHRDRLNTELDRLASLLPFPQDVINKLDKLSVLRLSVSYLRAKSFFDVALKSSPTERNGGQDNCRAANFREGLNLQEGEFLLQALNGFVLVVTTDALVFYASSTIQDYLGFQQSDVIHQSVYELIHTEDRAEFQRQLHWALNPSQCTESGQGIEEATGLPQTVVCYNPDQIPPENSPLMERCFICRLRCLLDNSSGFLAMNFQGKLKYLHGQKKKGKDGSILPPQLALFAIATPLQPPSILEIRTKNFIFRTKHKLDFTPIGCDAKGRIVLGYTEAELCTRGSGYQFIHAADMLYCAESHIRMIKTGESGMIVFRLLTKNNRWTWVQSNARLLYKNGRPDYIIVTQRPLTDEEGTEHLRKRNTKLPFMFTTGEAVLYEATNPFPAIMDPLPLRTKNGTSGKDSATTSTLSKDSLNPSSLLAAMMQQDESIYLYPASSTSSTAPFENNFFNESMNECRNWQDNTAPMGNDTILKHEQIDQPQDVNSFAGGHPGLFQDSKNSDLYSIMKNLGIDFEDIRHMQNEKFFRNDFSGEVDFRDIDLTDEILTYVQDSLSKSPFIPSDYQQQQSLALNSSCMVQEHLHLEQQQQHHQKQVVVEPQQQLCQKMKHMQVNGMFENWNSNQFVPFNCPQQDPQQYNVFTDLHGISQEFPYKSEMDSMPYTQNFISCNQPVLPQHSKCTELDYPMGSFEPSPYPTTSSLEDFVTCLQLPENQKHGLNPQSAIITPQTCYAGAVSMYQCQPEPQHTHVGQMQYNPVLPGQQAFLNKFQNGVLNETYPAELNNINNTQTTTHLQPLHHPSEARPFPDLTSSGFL
Retinoic acid receptor alpha (Homo sapiens), sequence (P10276 whole entry, looked up): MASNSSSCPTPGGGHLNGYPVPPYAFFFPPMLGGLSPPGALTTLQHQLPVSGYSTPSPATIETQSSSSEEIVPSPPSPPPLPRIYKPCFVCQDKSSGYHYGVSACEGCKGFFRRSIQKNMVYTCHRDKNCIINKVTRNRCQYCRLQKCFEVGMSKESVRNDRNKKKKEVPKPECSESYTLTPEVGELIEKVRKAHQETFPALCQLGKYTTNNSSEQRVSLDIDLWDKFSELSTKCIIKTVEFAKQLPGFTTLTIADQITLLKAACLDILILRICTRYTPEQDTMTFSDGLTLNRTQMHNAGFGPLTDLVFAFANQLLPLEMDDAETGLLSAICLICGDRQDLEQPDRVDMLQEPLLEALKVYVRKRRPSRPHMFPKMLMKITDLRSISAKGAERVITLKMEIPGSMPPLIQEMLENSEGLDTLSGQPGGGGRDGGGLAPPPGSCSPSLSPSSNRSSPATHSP

For the compound `CCOC(=O)C(Cl)Cc1cc(-n2nc(C)n(C(F)F)c2=O)c(F)cc1Cl` (stereo not drawn), the compound was classed as inactive in test [1], in test [2], in test [3], in test [4], in test [5] and in test [6]. For the same compound, the compound was called inactive in test [7], in [8], in [9], in test [10], in test [11] and in [12]. Also, the outcome in [13], in [14], in test [15], in test [16] and in [17] was inactive.

For the compound `Cc1cc(Cl)ccc1OCC(=O)O`, the result in [18], in test [1], in test [2], in test [4], in test [5] and in test [7] was inactive. In addition, the result in test [8], in [9], in [10], in test [11], in test [12] and in test [13] was inactive. The call in test [14], in test [15], in test [16] and in test [19] was inactive.

Consider `CS/C(C)=N/OC(=O)N(C)SN(C)C(=O)O/N=C(\C)SC`, for which the compound was classed as inactive in test [18], in [1], in test [2], in [4], in test [5] and in [7]. For the same compound, the compound was classed as inactive in test [8], in [9], in test [10], in [11], in [12] and in test [13]. Moreover, the compound was called inactive in test [14], in test [15], in test [16] and in test [17].

In the case of `C=CCC1=C(C)C(OC(=O)C2C(C=C(C)C)C2(C)C)CC1=O` (stereo not drawn), the AC50 in [1] is 53.8 µM (active) and 47.5 µM (active); in test [5], 38.1 µM (active); in test [7], 32.4 µM (active); in test [8], 117 µM (active); in test [10], 48.8 µM (active) [middle of 5 runs]; in [11] it was 70.3 µM (active) and 111 µM (active) and 13.8 µM (active). The AC50 in test [12] was 35 µM (active) [middle of 5 runs]; in test [13] it was 51.1 µM (active) [middle of 4 runs]; in test [14] it was 43.6 µM (active) and 105 µM (active); in test [15] it was 33.5 µM (active) [middle of 6 runs]; in [16], 167 µM (active). The call in test [1], in [2], in test [4], in [5], in test [7] and in [8] was inactive. The compound was classed as inactive in [9], in test [10], in test [11], in test [12], in [13] and in [14]. For the same compound, the call in test [16] was inactive.
